Results from PubChem BioAssay (Tox21).
Values without a mark were called inactive. Records with an inconclusive call do not appear. Where a call stands in place of a potency, no number is given. Calls of active or inactive are those of the source. Calls follow the shape of the full dose curve.

What was measured:
[1] = target: Acetylcholinesterase (Homo sapiens) (UniProt P22303); assay: Acetylcholinesterase (AChE) small molecule antagonists: colormetric cell-based qHTS assay (AID 1347395); also: nearly all actives have a fitted effect of over 30% in size; also: potency is read from the fitted curve at half-maximal effect
How it was run: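 Neuroblastoma line SH-SY5Y supplied the enzyme; cells were preincubated with compound for 30 min at 37 C and 5% CO2. Acetylthiocholine with DTNB was then added for 90 min at 37 C, and thiocholine was measured by colour.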

[2] = target: Acetylcholinesterase (Homo sapiens) (UniProt P22303); assay: Acetylcholinesterase (AChE) small molecule antagonists: enzyme-based qHTS assay (AID 1347397); details: Potency: AChE enzyme activity inhibition; outcome: AChE enzyme activity inhibition; also: nearly all actives have a fitted effect of over 55% in size; also: potency is read from the fitted curve at half-maximal effect
How it was run: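 Recombinant human AChE, dispensed at 50 mU/mL, was preincubated with Tox21 10K compounds or DMSO vehicle for 30 min at room temperature. DTNB plus acetylthiocholine was then added, and thiocholine was measured colorimetrically after a further 10 min.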

[3] = target: Acetylcholinesterase (Homo sapiens) (UniProt P22303); assay: Acetylcholinesterase (AChE) small molecule antagonists: fluorescence cell-based qHTS assay (AID 1347398); details: Potency: AChE activity; outcome: AChE activity; also: nearly all actives have a fitted effect of over 50% in size; also: potency is read from the fitted curve at half-maximal effect
How it was run: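 Human SH-SY5Y cells were plated overnight at 37 C, exposed to compound for 30 min at 37 C, 5% CO2, then given acetylthiocholine plus Thiolite Green for 40 min at room temperature; thiocholine fluorescence (Ex/Em 490/520 nm) reports endogenous AChE activity.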

[4] = target: Acetylcholinesterase (Homo sapiens) (UniProt P22303); assay: Acetylcholinesterase (AChE) small molecule antagonists: enzyme-based qHTS assay with human liver microsomes (AID 1347399); details: Potency: qHTS inhibition; outcome: qHTS inhibition; also: nearly all actives have a fitted effect of over 60% in size
How it was run: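 Recombinant human AChE (50 mU/mL in the enzyme mix) and human liver microsomes (0.25 mg/mL final) were preincubated with compound and NADPH (0.25 mg/mL final) for 30 min at 37 C. Acetylthiocholine/DTNB was then added; thiocholine was read colorimetrically after 10 min at room temperature.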

Acetylcholinesterase (Homo sapiens), sequence (P22303 whole entry, looked up): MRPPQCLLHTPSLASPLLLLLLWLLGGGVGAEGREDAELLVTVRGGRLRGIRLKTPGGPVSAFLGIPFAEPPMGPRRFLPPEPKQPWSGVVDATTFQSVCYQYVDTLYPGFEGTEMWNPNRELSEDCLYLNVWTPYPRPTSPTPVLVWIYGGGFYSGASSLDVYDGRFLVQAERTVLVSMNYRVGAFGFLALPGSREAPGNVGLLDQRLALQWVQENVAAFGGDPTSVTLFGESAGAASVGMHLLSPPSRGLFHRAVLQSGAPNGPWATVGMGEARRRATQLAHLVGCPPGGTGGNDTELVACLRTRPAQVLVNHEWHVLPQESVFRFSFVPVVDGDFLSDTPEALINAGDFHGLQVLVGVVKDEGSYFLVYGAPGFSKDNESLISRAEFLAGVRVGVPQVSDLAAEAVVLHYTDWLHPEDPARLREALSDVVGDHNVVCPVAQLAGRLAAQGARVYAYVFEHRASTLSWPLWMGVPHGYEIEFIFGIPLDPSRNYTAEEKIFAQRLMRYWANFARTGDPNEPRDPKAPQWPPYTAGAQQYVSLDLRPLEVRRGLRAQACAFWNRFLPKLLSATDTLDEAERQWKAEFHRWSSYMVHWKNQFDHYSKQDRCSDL

Row | Structure (SMILES) | Potency [1] | Potency [2] | Potency [3] | Potency [4] | activity, negative = inhibition [1] | activity change, negative = inhibition [2] | activity change, negative = inhibition [3] | activity change, negative = inhibition [4]
1 | COC(=O)CCCCCCCC(=O)OC | inactive | inactive | inactive | inactive |  |  |  | 
2 | O=C1[C@@H]2[C@H]3CC[C@H](C3)[C@@H]2C(=O)N1CCCCN1CCN(c2ncccn2)CC1 | inactive | inactive | inactive | inactive |  |  |  | 
3 | CCCCOC(=O)c1ccc(N)cc1 | inactive | inactive | inactive | inactive |  |  |  | 
4 | NC(=O)N/N=C/c1ccc([N+](=O)[O-])o1 | inactive | inactive | inactive | inactive |  |  |  | 
5 | CC(C)c1cc(C(C)C)cc(C(C)C)c1 | inactive | inactive | inactive | inactive |  |  |  | 
6 | CCCCOC(O)CC (stereo not given) | inactive | inactive | inactive | inactive |  |  |  | 
7 | O=C1c2ccccc2C(=O)c2c(O)ccc(O)c21 | inactive | inactive | inactive | inactive |  |  |  | 
8 | COCCOCCOCCOCCOCCO | inactive | inactive | inactive | inactive |  |  |  | 
9 | CCN(CCO)CCCC(C)Nc1ccnc2cc(Cl)ccc12 (stereo not given) |  |  |  |  | -5.02% [at 10.5 µM] | -2.76% [at 10.5 µM] | -7.12% [at 10.5 µM] | -0.168% [at 10.5 µM]
10 | CCCCCCCCCCCC(=O)OC | inactive | inactive | inactive | inactive |  |  |  | 
11 | CC(C)(C)NC(=O)[C@H]1CC[C@H]2[C@@H]3CC[C@H]4NC(=O)C=C[C@]4(C)[C@H]3CC[C@]12C | inactive | inactive | inactive | inactive |  |  |  | 
12 | COc1ccc(-n2nc(CCC(=O)N(C)O)cc2-c2ccc(Cl)cc2)cc1 | inactive | inactive | inactive | inactive |  |  |  | 
13 | OCCN1CCNCC1 | inactive | inactive | inactive | inactive |  |  |  | 
14 | O=C(O)Cc1c(Cl)ccc(Cl)c1Cl | inactive | inactive | inactive | inactive |  |  |  | 
15 | O=C1CCCCCN1 | inactive | inactive | inactive | inactive |  |  |  | 
16 | CC(=O)OC[C@H]1O[C@@H](n2ncc(=O)[nH]c2=O)[C@H](OC(C)=O)[C@@H]1OC(C)=O | inactive | inactive | inactive | inactive |  |  |  | 
17 | OB(O)O | inactive | inactive | inactive | inactive |  |  |  | 
18 | O=C(N/N=C/c1ccc([N+](=O)[O-])o1)c1ccc(O)cc1 | inactive | inactive | inactive | inactive |  |  |  | 
19 | C1CSCCS1 | inactive | inactive | inactive | inactive |  |  |  | 
20 | CCCCCCCCCCOC(=O)c1ccccc1C(=O)OCCCCCCCC | inactive | inactive | inactive | inactive |  |  |  | 

Row | Structure (SMILES) | Potency [1] | Potency [2] | Potency [3] | Potency [4] | activity, negative = inhibition [1] | activity change, negative = inhibition [2] | activity change, negative = inhibition [3] | activity change, negative = inhibition [4]
21 | Cc1cc(C)c(O)c(C)c1 | inactive | inactive | inactive | inactive |  |  |  | 
22 | NS(=O)(=O)c1ccccc1OC(F)(F)F | inactive | inactive | inactive | inactive |  |  |  | 
23 | O=C(O)c1cc(C(=O)O)cc(C(=O)O)c1 | inactive | inactive | inactive | inactive |  |  |  | 
24 | Cc1c(N)cccc1C(F)(F)F | inactive | inactive | inactive | inactive |  |  |  | 
25 | CC(C)(C)C(=O)NCCCC(=O)O | inactive | inactive | inactive | inactive |  |  |  | 
26 | CCOC=C(C(=O)OCC)C(=O)OCC | inactive | inactive | inactive | inactive |  |  |  | 
27 | CCc1c(C)cc(N)c(CC)c1N | 39.9 µM (active) | 71 µM (active) | 39.9 µM (active) | inactive |  |  |  | 
28 | Oc1ccc(Cl)cc1Sc1cc(Cl)ccc1O | inactive | inactive | inactive | inactive |  |  |  | 
29 | COc1cc(C(=O)NCCCCCC(=O)O)cc(OC)c1OC | inactive | inactive | inactive | inactive |  |  |  | 
30 | CC(=O)OCC=C(C)C | inactive | inactive | inactive | inactive |  |  |  | 
31 | O=C(O)c1cc(=O)c2c(OCC(O)COc3cccc4oc(C(=O)O)cc(=O)c34)cccc2o1 | inactive | inactive | inactive | inactive |  |  |  | 
32 | CCCCCCCC | inactive | inactive | inactive | inactive |  |  |  | 
33 | CC(=O)N1CCN(c2ccc(OC[C@H]3CO[C@](Cn4ccnc4)(c4ccc(Cl)cc4Cl)O3)cc2)CC1 | 35.6 µM (active) | inactive | 31.7 µM (active) | inactive |  |  |  | 
34 | CC(C)c1ccc(C=O)cc1 | inactive | inactive | inactive | inactive |  |  |  | 
35 | CC/C=C\CCO | inactive | inactive | inactive | inactive |  |  |  | 
36 | C=CCOC(=O)CC(C)C | inactive | inactive | inactive | inactive |  |  |  | 
37 | O=C(O)c1ccc[n+]([O-])c1 | inactive | inactive | inactive | inactive |  |  |  | 
38 | COCCOCCOCCOC | inactive | inactive | inactive | inactive |  |  |  | 
39 | CCn1cc(C(=O)O)c(=O)c2cnc(N3CCNCC3)nc21 | inactive | inactive | inactive | inactive |  |  |  | 
40 | c1ccc2cnncc2c1 | inactive | inactive | inactive | inactive |  |  |  | 

Row | Structure (SMILES) | Potency [1] | Potency [2] | Potency [3] | Potency [4] | activity, negative = inhibition [1] | activity change, negative = inhibition [2] | activity change, negative = inhibition [3] | activity change, negative = inhibition [4]
41 | COc1ccc(N=[N+]([O-])c2ccc(OC)cc2)cc1 | inactive | inactive | inactive | inactive |  |  |  | 
42 | CC/C=C\CC/C=C/C(OCC)OCC | inactive | inactive | inactive | inactive |  |  |  | 
43 | CNS(=O)(=O)Cc1ccc2[nH]cc(CCN(C)C)c2c1 | inactive | inactive | inactive | inactive |  |  |  | 
44 | O=c1c(O)c(-c2ccc(O)c(O)c2)oc2cc(O)cc(O)c12 | inactive | inactive | inactive | inactive |  |  |  | 
45 | CSc1ccc(/C=C2/C(C)=C(CC(=O)O)c3cc(F)ccc32)cc1 | inactive | inactive | inactive | inactive |  |  |  | 
46 | Cc1ccccc1Br | inactive | inactive | inactive | inactive |  |  |  | 
47 | C/C=C/C(=O)O | inactive | inactive | inactive | inactive |  |  |  | 
48 | CCn1c2ccccc2c2cc(N)ccc21 | inactive | inactive | inactive | inactive |  |  |  | 
49 | O=C1CCCCCCCCCCC1 | inactive | inactive | inactive | inactive |  |  |  | 
50 | F[B-](F)(F)F | inactive | inactive | inactive | inactive |  |  |  | 
51 | CCCCOCCOCCOC(C)=O | inactive | inactive | inactive | inactive |  |  |  | 
52 | CC(=O)Nc1ccccc1 | inactive | inactive | inactive | inactive |  |  |  | 
53 | Cc1coc2ccccc2c1=O | inactive | inactive | inactive | inactive |  |  |  | 
54 | C[C@@H]1C[C@H]2[C@@H]3CCC4=CC(=O)C=C[C@]4(C)[C@@]3(F)[C@@H](O)C[C@]2(C)[C@@]1(O)C(=O)COP(=O)(O)O | inactive | inactive | inactive | inactive |  |  |  | 
55 | C=CCOC(=O)C(=C)C | inactive | inactive | inactive | inactive |  |  |  | 
56 | CC(C)Cc1ccccc1 | inactive | inactive | inactive | inactive |  |  |  | 
57 | C=C(C)C(=O)OCCC(C)OC(=O)C(=C)C (stereo not given) | inactive | inactive | inactive | inactive |  |  |  | 
58 | COc1ccc(C(=O)c2cccc(O)c2)c(OC)c1 | inactive | inactive | inactive | inactive |  |  |  | 
59 | Nc1ccncc1N | inactive | inactive | inactive | inactive |  |  |  | 
60 | O=C1Nc2ccccc2C1=O | inactive | inactive | inactive | inactive |  |  |  | 
